CCT modulator: changes cytosolic chaperonin activity; purified chaperonin ATPase assay, HTRF ADP detection, 30 min; activity change, % (concentration not given with the values), hits read low; actives 0.3% (n = 360,000); AID 651819; in the data active means activity change below about -30%
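Enzyme 40 or 20 nM (batch-dependent) in Tris pH 7.4/KCl/MgCl2/DTT; cpd 76 uM single point; ATP 10 uM; 30 min 37 °C; Transcreener ADP HTRF detection, 30 min RT; ratio 665/615.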
CtBP-E1A inh: inhibitors of CtBP/E1A interaction. AlphaScreen GST-E1A/His-CtBP binding, 1536-well; hits give low values. activity change, % (no concentration beside the values). actives 0.49% (n = 340,000)
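Homogeneous bead-based format: GST-tagged E1A captured on glutathione donor beads, His-tagged CtBP on nickel acceptor beads; compounds precede bead addition by 2 h at 37 °C.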
Akt phos inh: inhibitors of Akt phosphorylation. Neuro2A IGF-stimulated pAkt S473 HTRF, 20 min; hits give low values. activity change, % for hits at 50 µM. actives 0.32% (n = 360,000). AID 651550; in the data active means activity change below about -80%; inconclusive means mostly about -51% to -80%
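Single-point screen (50 µM final compound) in Neuro2A cells stimulated 20 min with 6 nM IGF at 37 deg C. After lysis, Ser473-phosphorylated Akt read by HTRF (ex 330 nm, em 615/665 nm) as the 665/615 ratio.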
Six1-Eya2 inh: Six1/Eya2 interaction inhibition; activity change, % (concentration not given with the values); AlphaScreen GST-Six1/His-Eya2 binding, biochemical; hits give low values; actives 0.56% (n = 360,000)
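Six1/Eya2 binding was read as AlphaScreen signal after compounds were pinned into GST-Six1 plus His-tagged Eya2 (5X stock 250/500 nM) in pH 8.0 Tris/NaCl/TCEP buffer, beads added, then incubated 1 h, 37 C, dark.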
A number is an active result; – = inactive; ? = inconclusive; · = no result given. This is a sample that favours compounds with a hit; in the whole collection about 1.3% have one here. Unless noted, no stated cut-off is given here; in the data, active means activity change below about -65%; inconclusive means mostly about -30% to -63%; inactive means weaker than that.

SMILES | CCT modulator | CtBP-E1A inh | Akt phos inh | Six1-Eya2 inh
Cc1cnc(Nc2nc3ccccc3o2)nc1C(=O)Nc1cccc(C(F)(F)F)c1 | – | – | -95% | –
Cc1c(C(=O)NCc2ccc(C(F)(F)F)cc2)sc(=O)n1Cc1ccc(S(=O)(=O)N(C)C)cc1 | – | – | – | –
CCOc1ccc(C(=O)COC(=O)Cn2[nH]c(=O)c3ccccc3c2=O)cc1 | – | – | – | –
Cc1ccc(CNC(=O)c2ccc(Cn3cc(-c4ccc(C)cc4)nc3-c3ccncc3)cc2)cc1 | – | – | – | –
NC(Cc1ccc(Cl)cc1)c1csc(Nc2cc(NCCCO)ncn2)n1 (stereo not given) | – | -78.3 | – | -69.6
CC(C)C[C@H](NC(=O)CC[C@H]1O[C@@H](n2ccc(=O)[nH]c2=O)[C@H](O)[C@@H]1O)C(=O)O | – | – | – | –
Nn1c(SCC(=O)NCC2CCCO2)nnc1-c1ccco1 (stereo not given) | – | – | – | –
COc1ccc(OCCCC(=O)Nc2nc(-c3ccccn3)cs2)cc1 | – | – | – | –
COCCNS(=O)(=O)c1ccc(-c2ccc(S(=O)(=O)NCCOC)cc2)cc1 | – | – | – | –
COc1ccc(NC(=O)c2ccc(NC(=O)CSc3nc(N)cc(=O)[nH]3)cc2)cc1 | – | · | – | –
COc1ccc(C(CNc2nc(-c3cccnc3)nc3ccccc23)N(C)C)cc1 (stereo not given) | – | – | – | –
S=c1[nH]nc(-c2ccccn2)n1/N=C/c1cccc2ccccc12 | – | ? | – | -67.5
Cc1ccc(S(=O)(=O)N2CCOCC2)cc1C(=O)OCC(=O)NCc1ccccc1 | – | – | – | –
Cc1ccc(-c2nc3cc(C)c(Br)c(C)n3c2Cc2ccccc2)cc1 | – | – | – | –
O=c1[nH]nc(Sc2ncnc3sccc23)n1CCc1ccccc1 | – | – | -99% | –
CCCCn1c(N)c(N(CCOC)C(=O)C2CCN(c3ncnc4sc(C)c(C)c34)CC2)c(=O)[nH]c1=O | – | -90.2 | – | –
O=C(COC(=O)C1CCN(c2ccc(C(F)(F)F)cn2)CC1)Nc1cccc(F)c1 | – | – | – | –
Oc1c(C(c2ccccn2)N2CCC(Cc3ccccc3)CC2)cc(Cl)c2cccnc12 (stereo not given) | – | -67.7 | – | -88.5
O=c1nc2s/c(=C\c3ccco3)c(=O)n2nc1Cc1ccc(F)cc1 | – | -80 | – | -81
NCc1csc(Nc2ncccn2)n1 | – | -80.6 | – | -72.5
Cc1ccc(-c2nc3cnccn3c2Nc2ccc3c(c2)OCO3)o1 | – | – | – | –
Cc1ccc(-n2ncc3c2CC(C)(C)CC3NC(=O)CCc2ccc(=O)[nH]n2)cc1 (stereo not given) | – | – | – | –
c1ccc(-c2cnnc(SCc3cn4cccnc4n3)n2)cc1 | – | – | -112.2% | –
O=[N+]([O-])c1cccc(C=NNc2ccc3ccccc3n2)c1O | – | -95 | – | -91
O=C(CSc1nnc(-c2cccnc2)o1)Oc1ccccc1 | – | – | – | –
SMILES | CCT modulator | CtBP-E1A inh | Akt phos inh | Six1-Eya2 inh
NC(=O)NC(CC(=O)NNC(=O)c1ccccn1)c1ccccc1Cl (stereo not given) | – | -78.6 | – | -65.3
CC(=O)Nc1cccc(C(=O)NN2C(=O)NC3(CCC(C)CC3)C2=O)c1 (stereo not given) | – | – | – | –
CCn1cc([N+](=O)[O-])c(C(=O)Nc2cc(C)on2)n1 | – | – | -112.8% | –
Cc1ccc(NC(=O)/C(=C/c2ccco2)c2ccccc2)c(C)c1 | – | – | -129% | –
CC1(C2CCC3C4CCC5CC6(CCC5(C)C4C(=O)CC32C)OCCO6)OCCO1 (stereo not given) | – | – | – | –
O=C1CCCC/C1=C\Nc1ccc(O)cc1 | – | – | · | –
CC(Oc1ccc(F)cc1)C(=O)Nc1nc(-c2ccccn2)cs1 (stereo not given) | – | -79 | – | –
Cc1cc(C)nc(SCc2ccc(C(=O)N/N=C/c3cccc(O)c3O)cc2)n1 | – | -96 | – | -95
O=C1c2ccsc2SCCN1Cc1ccc(Cl)cc1 | – | – | -123.6% | –
O=C(COC(=O)c1ccc2c(c1)OCCO2)NCCC1=CCCCC1 | – | – | – | -71
Cn1c2ccccc2c2cc([N+](=O)[O-])ccc21 | – | – | – | –
